Rab9 prom act = activates the Rab9 promoter. Huh7 Rab9 promoter-luciferase reporter, luminescence, 24 h. Potency, µM (highest dose often 9.22 µM), most hits filed as activators. 320,000 tested, 2.8% active; note: nearly all actives have a fitted effect of over 60% in size
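Cells were plated at 1500 per well in reduced-serum medium with 10% FBS and left 2 h. Compound in DMSO was then added for 24 h at 37 °C. Reporter signal was read by luminescence after 10 min with luciferase detection reagent.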
FLuc modulator = counter-screen for miR-21 project: firefly luciferase inhibitors or activators; 360,000 tested, 6.9% active; purified FLuc, Km substrates, luminescence inhibition; AID 588342; P08659; Potency, µM (highest dose often 57.5 µM), actives largely listed as inhibitors; note: nearly all actives have a fitted effect of over 55% in size
Target sequence (P08659 whole entry, looked up): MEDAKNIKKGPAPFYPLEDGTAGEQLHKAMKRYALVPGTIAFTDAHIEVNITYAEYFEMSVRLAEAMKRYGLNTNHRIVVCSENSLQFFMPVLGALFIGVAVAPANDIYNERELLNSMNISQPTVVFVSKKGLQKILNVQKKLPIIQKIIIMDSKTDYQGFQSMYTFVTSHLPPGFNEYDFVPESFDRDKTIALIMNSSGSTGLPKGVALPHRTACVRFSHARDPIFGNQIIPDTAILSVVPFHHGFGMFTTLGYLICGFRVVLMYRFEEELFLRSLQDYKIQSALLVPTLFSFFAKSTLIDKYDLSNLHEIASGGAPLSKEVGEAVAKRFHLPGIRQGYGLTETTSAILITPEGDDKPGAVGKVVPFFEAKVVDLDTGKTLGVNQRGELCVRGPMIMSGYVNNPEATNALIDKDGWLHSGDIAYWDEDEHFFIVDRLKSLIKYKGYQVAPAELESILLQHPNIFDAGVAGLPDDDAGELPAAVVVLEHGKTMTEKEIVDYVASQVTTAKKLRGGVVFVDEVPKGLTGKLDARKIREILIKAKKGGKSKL
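Biochemical qHTS of compounds, final roughly 60 µM downward over six points, against 10 nM purified firefly luciferase using Km concentrations of substrates (10 uM D-luciferin, 10 uM ATP) in Tris acetate pH 7.5 buffer; luminescence output.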
ELG1 repair inh = blocks ELG1-dependent DNA repair in HEK293T cells; HEK293T ELG1-luciferase reporter, luminescence, 16 h; DNA damage induced by 5-fluorouridine; Potency, µM (titrated, usually from 46.1 µM), actives largely listed as inhibitors; 330,000 tested, 2.3% active; AID 504467; note: nearly all actives have a fitted effect of over 55% in size
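HEK293T cells expressing luciferase-tagged ELG1 (2,000/well) received 5-Fluorouridine plus compound or DMSO for 16 hr at 37 °C. Luciferase was read by ONE-Glo luminescence after 30 min at room temperature.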
NPC1 prom act = activators of NPC1 promoter | 320,000 tested, 2.4% active | Huh7 NPC1 promoter luciferase reporter, 24 h | Potency, µM (highest dose often 9.22 µM), actives largely listed as activators; note: nearly all actives have a fitted effect of over 60% in size
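Readout is luciferase luminescence, reflecting NPC1 promoter activation in stably transfected Huh7 cells after 24 h compound exposure at 37 °C in reduced-serum medium with 10% FBS.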
ELG1 genotoxic = genotoxicity induction in ELG1-luciferase HEK293T cells. HEK293T ELG1-luciferase reporter, luminescence, 16 h. Potency, µM (titrated, usually from 46 µM), actives largely listed as activators. 330,000 tested, 1.3% active; note: nearly all actives have a fitted effect of over 60% in size
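Screening used a luciferase reporter fused to human ELG1 in HEK293T cells. Luminescence was read on a CCD plate imager after 16 hr exposure and 30 min ONE-Glo incubation.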
SMN2 splice enh = increases expression of the SMN2 splice variant; Potency, µM (series often up to 46.1 µM), usual class: activators; HEK293 SMN2-luciferase splicing reporter, luminescence, 30-36 h; 210,000 tested, 2.8% active; note: nearly all actives have a fitted effect of over 55% in size
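qHTS luciferase splicing reporter: luminescence rises when SMN2 exon 7 is included in transfected HEK293 cells. Compound exposure lasted 30-36 h at 37C, with 4.5 mM final sodium butyrate as control, followed by a ONE-Glo read.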
Hits are given with their value; – = inactive; ? = inconclusive; · = no result given; [ ] = dose if it differs, or a comment. Compounds with a hit are over-represented: about 9.4% of the library has one in this group of screens. Calls come from the whole dose curve; as a rule, active = well fitted curve in the direction sought with a large enough effect; inconclusive = small, poorly fitted or top-dose-only effect, or another doubt; inactive = no such curve, though single readings can be large; an effect the other way counts as inactive or inconclusive.

SMILES	Rab9 prom act	FLuc modulator	ELG1 repair inh	NPC1 prom act	ELG1 genotoxic	SMN2 splice enh
O=C(N/N=C/c1ccccc1OCc1ccccc1)c1cccnc1	–	11µM	–	–	–	–
CC1(C)CC(=O)C(C(c2cccc(O)c2O)C2C(=O)CC(C)(C)CC2=O)C(=O)C1	·	·	·	·	·	–[9.22 µM]
COc1ccccc1NC(=O)c1cc(-c2ccc(OC)c(OC)c2)nc2ccccc12	–	9.5µM	–	–	–	·
C=CCn1c(O)c(N=NC(=O)OC(C)(C)C)c2ccccc21	–	17µM	–	–	–	–
Cc1ccccc1C(=O)Nc1c(C)nc(Nc2ccccc2)nc1Nc1ccccc1	·	–	·	·	·	–
CC(C)OC(=O)CSc1nc2ccccc2s1	–	24µM	?	–	?	–
O=C(O)c1ccc(/C=N\N=C2c3ccccc3-c3ccccc32)cc1	·	·	·	·	·	–[9.22 µM]
COc1ccc(/C=C/C(=O)NC(=S)NNC(=O)c2cc(OC)c(OC)c(OC)c2)cc1	–	?	7.3µM	–	–	·
COc1ccc(CNC(=O)c2nc(Cn3nc(C)c(Br)c3C)no2)cc1OC	·	–	·	·	·	–
Cn1c(=O)c2c(nc(NC3CCCCC3)n2CC(=O)C23CC4CC(CC(C4)C2)C3)n(C)c1=O	–	–	7.3µM	–	–	–
Cc1ccc(N/C=C/C(=O)c2ccc(C)cc2)cc1	1.58µM	0.757µM	?	1.41µM	?	·
COc1ccccc1OCC(=O)Nc1oc(-c2ccccc2)c(-c2ccccc2)c1C#N	–	–	–	–	–	–
COc1ccc(N(CC(=O)Nc2ccc(C)c(C)c2)S(=O)(=O)c2ccc(C)cc2)cc1OC	·	–	·	·	·	–
CCNC(=O)/C(C#N)=C/c1c(N2CCN(c3ccc(OC)cc3)CC2)nc2c(C)cccn2c1=O	–	–	23µM	–	–	·
COc1cccc(C(=O)O/N=C(\C)c2cnccn2)c1	–	5.4µM	–	–	–	·
CCc1nc2ccccc2n2c(-c3ccccc3)c3c(=O)n(C)c(=O)n(C)c3c12	·	–	·	·	·	–
Cc1ccc(C2CC(=O)C=C(Nc3ccc(Cl)cc3)C2)cc1 (centres undefined)	–	–	–	–	–	–
COc1ccc(-n2nc(C(=O)NCC(=O)N3CC(C)CC(C)C3)c3ccccc3c2=O)c(OC)c1 (centres undefined)	–	?	?	–	–	·
Cc1nnc(N2CCC(C(=O)N3CCCCC3)CC2)c2nn(-c3ccccc3)c(C)c12	·	–	·	·	·	·
C=CCn1cc(C(=O)NCCCOCC)c(=O)c2cc(S(=O)(=O)N(CC)CC)ccc21	–	–	18µM	–	–	–
COc1ccc(C(=O)Nc2nnc(SCC(=O)NCc3ccco3)s2)c(OC)c1	0.316µM	0.675µM	?	0.282µM	0.517µM	·
Cn1c(CSc2nc3ccccc3s2)nc2ccccc21	?	11µM	?	?	13µM	16µM
O=C(NCc1ccc(F)cc1)C1CCCN(c2ncnc3onc(-c4ccc(F)cc4)c23)C1 (centres undefined)	·	–	·	·	·	·
Cc1ccc(S(=O)(=O)N(CC(=O)Nc2c(C)cccc2C)c2cccc(Cl)c2)cc1	·	–	·	·	·	–
CCc1cccc(C)c1NC(=O)c1cnn(-c2ccc(F)cc2)c1-n1cccc1	·	–	·	·	·	·
SMILES	Rab9 prom act	FLuc modulator	ELG1 repair inh	NPC1 prom act	ELG1 genotoxic	SMN2 splice enh
CCn1c(SCC(=O)Nc2nc(-c3ccccc3)cs2)nnc1-c1ccccc1O	–	?	21µM	–	–	–
CC(C)(N=NC(C)(C)C(=N)N)C(=N)N	·	·	·	·	·	–[9.22 µM]
Oc1ccc(-c2csc(-c3cccnc3)n2)c(O)c1	?	3.01µM	?	?	?	?
CCOC(=O)c1ccc(N2CCN(c3ccccc3F)CC2)c(NC(=O)Nc2cccc(OC)c2)c1	–	–	16µM	–	–	–
CC(C)Cn1c(=S)[nH]c2ccccc2c1=O	–	–	–	–	–	–
CC(C)c1ccc(CCNC(=O)c2ccc([N+](=O)[O-])cc2)cc1	–	–	9.2µM	–	–	–
Cc1ccc(C(=O)N/N=C/c2ccc3c(c2)OCO3)o1	2.8µM	6µM	?	3.2µM	?	13µM
CCCNC(=O)Cn1nc(-c2ccc(C)c(C)c2)c2cnc3ccc(F)cc3c21	·	–	·	·	·	·
Cc1cc(C)nc(NS(=O)(=O)c2ccc(NC(=O)c3nc(SC(C)C)ncc3Cl)cc2)n1	·	?	·	·	·	–
COc1ccccc1[C@]1(C)ON(c2ccccc2C(F)(F)F)C1=O	–	–	21µM	–	–	·
CCN(CC)C(=O)CSc1nnc(-c2ccccc2)o1	3.5µM	?	?	?	16µM	–

High-throughput results as filed in PubChem BioAssay.
